From PubChem BioAssay
Activity calls are given as the source filed them. Unless noted, the rule behind the calls is not given here.

How the values were obtained:
[1] = A549 cell viability effects, profiling panel, calcein-AM fluorescence, 48 h, basal (AID 1162); details: higher = more signal; note: test concentration not given here
[2] = adipocyte viability effects, profiling panel, cell-based, 3T3-L1 adipocytes, calcein-AM fluorescence, 48 h, basal (AID 1163); details: 3T3-L1 adipocytes viability, higher = more signal; note: test concentration not given here
[3] = HepG2 cell viability effects, profiling panel, calcein-AM fluorescence, 48 h, basal (AID 1164); details: higher = more signal; note: test concentration not given here
[4] = MM1S cell viability effects, profiling panel, calcein-AM fluorescence, 48 h, basal (AID 1165); details: higher = more signal;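 note: viability of MM1S multiple myeloma cells under basal unstimulated conditions; test concentration not given here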
[5] = basal RPMI8226 viability, no added stimulus, profiling panel, cell-based, calcein-AM fluorescence, 48 h, PK04 Diversity Set (AID 1166); details: RPMI8226 myeloma viability, higher = more signal;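 note: cells grown under basal conditions without added stimulus; test concentration not given here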
[6] = basal HepG2 mitochondrial membrane potential changes, profiling panel, cell-based, JC-1 fluorescence, 24 h, 100 nL compound (AID 1167); details: higher = more signal; note: test concentration not given here
[7] = basal 3T3-L1 adipocyte mitochondrial potential changes, profiling panel, cell-based, JC-1 fluorescence, 3T3-L1 adipocytes, 24 h, 100 nL compound (AID 1168); details: JC-1 mitochondrial fluorescence, higher = more signal, called active from +8 up or from −8 down; note: test concentration not given here
[8] = basal RPMI8226 mitochondrial membrane potential changes, profiling panel, cell-based, JC-1 fluorescence, 24 h, 100 nL compound (AID 1169); details: RPMI8226 myeloma, JC-1 mitochondrial potential fluorescence, higher = more signal; note: test concentration not given here
[9] = basal MM1S mitochondrial membrane potential changes, profiling panel, cell-based, JC-1 fluorescence, 24 h, 100 nL compound (AID 1170); details: higher = more signal; note: test concentration not given here
[10] = A549 lung cancer cell viability effects, profiling panel, resazurin fluorescence, 24 h, PK04 Diversity Set (AID 1171); details: higher = more signal, called active from +8 up or from −8 down; note: test concentration not given here
[11] = HepG2 liver cancer cell viability effects, profiling panel, resazurin fluorescence, 24 h, PK04 Diversity Set (AID 1172); details: higher = more signal; note: test concentration not given here
[12] = basal S. cerevisiae growth modulation, no modifier, primary screen, OD600, strain BY4716, 24 h, basal condition (AID 1173); details: OD600, 24 h, higher = more signal, called active from +8 up or from −8 down
[13] = MM1S myeloma cell viability, profiling panel, resazurin fluorescence, basal, 24 h, PK04 Diversity Set (AID 1174); details: higher = more signal, called active from +8 up or from −8 down;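 note: MM1S multiple myeloma cell line; test concentration not given here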
[14] = biological target: Dihydroorotate dehydrogenase (quinone), mitochondrial (Plasmodium falciparum (isolate 3D7)) (UniProt Q08210); assay: PfDHODH enzyme inhibitors, primary screen, biochemical, C-terminal His tag, absorbance 600 nm (AID 1175); details: DCIP absorbance 600 nm, higher = more signal, called active from +8 up or from −8 down;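 note: recombinant parasite enzyme with a five histidine tag at its C terminus; test concentration not given here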
[15] = P. aeruginosa biofilm formation inhibitors, primary screen, strain PAO1, LB-PBS medium, absorbance 600 nm (AID 1176); note: test concentration not given here; details: P. aeruginosa PAO1 growth/biofilm, A600, 12 h; higher = more signal
[16] = S. cerevisiae RM11-1a growth modifiers, primary screen, strain RM11-1a, OD600, basal, 24 h (AID 1177); details: OD600, 24 h, higher = more signal, called active from +8 up or from −8 down;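 note: cultures grown under basal conditions with no added stressor; test concentration not given here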
[17] = E. coli acrAB mutant growth effects, primary screen, E. coli filamentation inducers, strain DRC39, OD650, 24 h (AID 1178); details: higher = more signal, called active from +8 up or from −8 down;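 note: growth measured as culture turbidity by optical density at 650 nm; test concentration not given here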
[18] = E. coli acrAB mutant growth effects, primary screen, E. coli filamentation inducers, strain DRC39, OD650, 48 h (AID 1179);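 note: screen aims at cell division blockers that make cells filament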; details: E. coli DRC39 delta-acrAB growth, higher = more signal, called active from +8 up or from −8 down
[19] = RPMI8226 myeloma cell viability, profiling panel, resazurin fluorescence, basal, 24 h, PK04 Diversity Set (AID 1180); details: higher = more signal;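 note: RPMI8826 multiple myeloma cell line at 5000 cells per well; test concentration not given here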
[20] = biological target: E3 ubiquitin-protein ligase XIAP (Homo sapiens) (UniProt P98170); assay: XIAP binders, primary screen, biophysical, small-molecule microarray, fluorescence 635 nm (AID 1181); details: small-molecule microarray binding, higher = more signal;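 note: score merges 667 nm emission and signal to noise over triplicate slides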
Chain of E3 ubiquitin-protein ligase XIAP (Homo sapiens) (P98170 whole entry, looked up): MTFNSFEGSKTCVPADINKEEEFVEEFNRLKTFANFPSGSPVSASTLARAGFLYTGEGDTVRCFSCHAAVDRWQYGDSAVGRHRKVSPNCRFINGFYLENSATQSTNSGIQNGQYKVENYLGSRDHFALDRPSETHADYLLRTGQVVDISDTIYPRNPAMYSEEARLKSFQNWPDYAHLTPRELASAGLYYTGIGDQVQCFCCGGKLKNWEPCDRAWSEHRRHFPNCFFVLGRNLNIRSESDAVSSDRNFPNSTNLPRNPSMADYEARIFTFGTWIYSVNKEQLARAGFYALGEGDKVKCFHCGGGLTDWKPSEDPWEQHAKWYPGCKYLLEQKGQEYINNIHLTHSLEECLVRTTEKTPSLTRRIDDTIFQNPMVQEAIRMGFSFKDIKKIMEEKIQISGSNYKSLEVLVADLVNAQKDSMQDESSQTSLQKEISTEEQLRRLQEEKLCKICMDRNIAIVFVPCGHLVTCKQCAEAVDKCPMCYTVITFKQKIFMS

Chain of Dihydroorotate dehydrogenase (quinone), mitochondrial (Plasmodium falciparum (isolate 3D7)) (Q08210 whole entry, looked up): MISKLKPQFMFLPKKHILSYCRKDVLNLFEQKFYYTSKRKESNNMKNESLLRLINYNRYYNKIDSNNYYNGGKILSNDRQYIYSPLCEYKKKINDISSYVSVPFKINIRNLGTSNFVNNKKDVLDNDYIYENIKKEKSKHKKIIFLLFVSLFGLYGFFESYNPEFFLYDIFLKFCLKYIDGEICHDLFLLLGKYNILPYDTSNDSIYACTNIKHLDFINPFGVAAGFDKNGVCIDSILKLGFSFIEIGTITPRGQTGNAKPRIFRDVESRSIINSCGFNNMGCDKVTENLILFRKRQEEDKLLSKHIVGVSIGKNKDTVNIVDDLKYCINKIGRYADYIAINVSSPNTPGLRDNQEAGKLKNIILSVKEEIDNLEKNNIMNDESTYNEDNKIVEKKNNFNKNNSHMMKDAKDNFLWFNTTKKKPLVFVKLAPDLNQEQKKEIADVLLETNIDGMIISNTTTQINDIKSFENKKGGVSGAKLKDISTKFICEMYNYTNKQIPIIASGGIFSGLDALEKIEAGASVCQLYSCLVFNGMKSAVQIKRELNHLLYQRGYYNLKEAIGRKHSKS

| Structure (SMILES) | z-score [1] | z-score [2] | z-score [3] | z-score [4] | z-score [5] | z-score [6] | z-score [7] | z-score [8] | z-score [9] | z-score [10] | z-score [11] | z-score [12] | z-score [13] | composite z-score [14] | z-score [15] | z-score [16] | z-score [17] | z-score [18] | z-score [19] | composite z-score [20] |
| --- | --- | --- | --- | --- | --- | --- | --- | --- | --- | --- | --- | --- | --- | --- | --- | --- | --- | --- | --- | --- |
| COc1ccc(C(O)C2C=CC3C(=O)N(C)C(=O)C3N2Nc2ccccc2)cc1OCc1ccccc1 (stereo not given) | -0.433 | -0.621 | -0.269 | -0.23 | -0.427 | -1.7 | -0.989 (inactive) | 0.324 | 0.0666 | 1.88 (inactive) | 0.043 | -12.9 (active) | -0.157 (inactive) | 0.669 (inactive) | 1.03 (inactive) | 1.17 (inactive) | -1.02 (inactive) | -1.05 (inactive) | -0.543 | 0.209 |
| O=C1O[C@H](c2ccccc2)[C@H](c2ccccc2)N2[C@H]1[C@@H](C(=O)Nc1nc3ccccc3s1)[C@]1(C(=O)Nc3ccccc31)[C@H]2c1ccc(O)cc1 | -0.167 | 0.657 | -1.99 | -3.38 | -4.51 | -3.78 | 0.032 (inactive) | -1.12 | -0.564 | -0.358 (inactive) | -0.166 | -0.373 (inactive) | -2.72 (inactive) | 0.192 (inactive) | 1.18 (inactive) | -0.393 (inactive) | -0.797 (inactive) | -1.24 (inactive) | -2.81 | -0.127 |
| COC(=O)[C@@]1(Cc2ccc(OC)cc2)[C@H]2c3cc(C(=O)N4CCCC4)n(CCc4c[nH]c5cc(F)ccc45)c3C[C@H]2CN1C(=O)c1ccccc1 | 0.866 | -0.124 | 0.172 | -1.08 | -0.758 | -0.37 | 0.492 (inactive) | -0.304 | -0.662 | 0.313 (inactive) | -0.679 | 1.15 (inactive) | -0.502 (inactive) | 0.461 (inactive) | 0.964 (inactive) | 0.473 (inactive) | -0.29 (inactive) | -0.141 (inactive) | -0.642 | 0.172 |
| COc1cc2c(cc1OC)CN(C(=O)[C@@H]1[C@H]3C(=O)O[C@H](c4ccccc4)[C@H](c4ccccc4)N3[C@H](c3ccccc3OCCO)[C@@]13C(=O)Nc1ccc(C#CCNC(N)=O)cc13)CC2 | 1.12 | 1.62 | 0.871 | 0.52 | 0.625 | -1.74 | 1.63 (inactive) | -0.423 | -0.322 | -0.532 (inactive) | 0.0227 | 0.74 (inactive) | -0.148 (inactive) | -0.839 (inactive) | 2.93 (inactive) | 3 (inactive) | 1.13 (inactive) | 1.31 (inactive) | 0.088 | 0.153 |
| COCCOC(=O)N1C(=O)[C@@]2(c3cc(C#CCC(C(=O)OC)C(=O)OC)ccc31)[C@H](c1ccccc1OCCO)N1[C@H](c3ccccc3)[C@H](c3ccccc3)OC(=O)[C@H]1[C@@H]2C(N)=O | 0.597 | 0.0915 | -1.58 | -3.4 | -4.17 | -0.603 | 1.69 (inactive) | -0.986 | -1.84 | -0.212 (inactive) | -0.592 | 0.9 (inactive) | -9.3 (active) | 0.47 (inactive) | 0.774 (inactive) | 1.97 (inactive) | 0.116 (inactive) | 0.857 (inactive) | -7.24 | -0.0874 |
| COC(=O)C(CC#Cc1ccc2c(c1)[C@]1(C(=O)N2)[C@H](C(=O)NC[C@H](O)c2ccccc2)[C@H]2C(=O)O[C@H](c3ccccc3)[C@H](c3ccccc3)N2[C@@H]1c1ccc(OCCO)cc1)C(=O)OC | 1.07 | 0.55 | 0.0255 | -1.17 | 0.0736 | -1.06 | 1.04 (inactive) | -0.94 | -1.15 | 0.199 (inactive) | 0.0416 | 1.77 (inactive) | -0.0507 (inactive) | -16.8 (active) | 3.42 (inactive) | 2.62 (inactive) | 0.389 (inactive) | 0.335 (inactive) | -0.223 | 0.201 |
| CCCC[C@H]1OB(O)C[C@H]2C1=C(C)C[C@H]1C(=O)N(Cc3ccccc3)C(=O)[C@H]12 | 0.601 | 0.379 | -0.152 | -0.551 | -0.0458 | -0.432 | 0.203 (inactive) | -0.333 | 0.625 | 0.174 (inactive) | 0.589 | -5.14 (inactive) | 0.355 (inactive) | -0.231 (inactive) | 0.0481 (inactive) | -0.621 (inactive) | 1.68 (inactive) | 0.452 (inactive) | 0.156 | -0.0627 |
| [N-]=[N+]=NCc1ccccc1C[C@]1(C(=O)O)N=C(c2ccc(OCCCO)cc2)O[C@H]1c1ccccc1CN=[N+]=[N-] | -0.437 | 0.368 | -0.302 | -0.966 | -1.53 | -2.38 | -1.4 (inactive) | -0.789 | 0.432 | 1.17 (inactive) | 0.924 | -3.5 (inactive) | 0.349 (inactive) | -2.16 (inactive) | 0.563 (inactive) | -1.05 (inactive) | 0.279 (inactive) | -0.717 (inactive) | -0.0479 | -0.139 |
| [N-]=[N+]=NCc1ccccc1C[C@]1(C(=O)NCC(O)CO)N=C(c2ccc(OCCCO)cc2)O[C@H]1c1ccccc1N=[N+]=[N-] (stereo not given in full) | -0.13 | 1.27 | -0.35 | -1.09 | -1.11 | 0.0849 | 1.19 (inactive) | -0.893 | -0.384 | 0.0953 (inactive) | 0.207 | 0.664 (inactive) | -0.403 (inactive) | 1.83 (inactive) | 0.208 (inactive) | 2.8 (inactive) | 1.22 (inactive) | 0.0128 (inactive) | -0.986 | -0.0057 |
